This note sets out measurements from ChEMBL document CHEMBL3433997, “St. Jude Leishmania screening dataset” (2016).

What is called inhibition is the relative decrease from the control value, in per cent.

For this experiment, the target named is Solute carrier family 2, facilitated glucose transporter member 1 (Homo sapiens) (UniProt P11166). The experiment is described as follows: ST_JUDE_LEISH: Cytotoxicity at 2uM final concentration against transgenic Leishmania Mexicana promastigotes LmGLUT1 that are glucose transport deficient and complemented with the human glucose transporter GLUT1. Activity is measured by DNA content using SYBR green in vitro. It counts as functional.
Solute carrier family 2, facilitated glucose transporter member 1 (Homo sapiens), sequence (P11166 whole entry): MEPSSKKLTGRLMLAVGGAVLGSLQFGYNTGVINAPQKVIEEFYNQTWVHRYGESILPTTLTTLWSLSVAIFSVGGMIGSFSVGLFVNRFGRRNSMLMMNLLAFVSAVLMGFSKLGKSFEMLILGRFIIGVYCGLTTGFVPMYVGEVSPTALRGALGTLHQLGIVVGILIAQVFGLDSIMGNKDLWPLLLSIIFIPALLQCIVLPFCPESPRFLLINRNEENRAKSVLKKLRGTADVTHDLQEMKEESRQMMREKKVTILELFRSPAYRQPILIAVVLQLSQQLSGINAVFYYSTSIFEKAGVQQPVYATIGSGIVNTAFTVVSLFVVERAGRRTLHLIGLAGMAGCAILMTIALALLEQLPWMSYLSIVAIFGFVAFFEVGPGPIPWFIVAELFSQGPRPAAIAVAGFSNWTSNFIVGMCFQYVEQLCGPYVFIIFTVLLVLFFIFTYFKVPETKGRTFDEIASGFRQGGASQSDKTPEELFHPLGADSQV
As to `CCN(CC)CCOc1c(Cl)cc(Cl)cc1CNCCCNc1cc(=O)c2ccccc2[nH]1`, the inhibition was found to be 0.34%.

Consider `CC(C)(C)c1ccc(CN2CCC(NC(=O)c3ccc(-c4ccccc4Cl)s3)CC2)cc1`, for which the inhibition amounted to 10.1%.

`c1ccc(CN2CCC(NCc3cccc(-c4cncc5ccccc45)c3)CC2)cc1`: the inhibition was found to be 9.44%.

Take `Cc1cc(NCc2ccccc2)nc(NCc2ccccc2)n1`: the inhibition worked out at 11.8%.

For `CC(=NNC(S)=NCCc1ccccc1)c1ccccn1`, the inhibition worked out at 57.4%.

`CCCCC(CC)CN1C(=O)C(c2ccccc2)(c2ccccc2)N=C1N` (stereo not given): the inhibition was -0.17%.

`CCc1ccc(C2CCN(CCCCNC(=O)c3ccc(-c4ccc(C(F)(F)F)cc4)cc3)CC2)c(OCCO)c1`: the inhibition is 7.26%.

For `Fc1ccc(C=NNc2nc3ccccc3[nH]2)cc1`, the inhibition came out at 16.4%.

Take `CCC(C)OC(=O)C1=C(C)NC2=C(C(=O)CC(c3ccc(OC)c(OC)c3)C2)C1c1cccc(O)c1` (stereo not given): the inhibition worked out at 4.07%.

Regarding `CC(C)CCn1c(Sc2ccc(C#N)c([N+](=O)[O-])c2)nnc1-c1ccc(Cl)cc1`, the inhibition came to 10.1%.

As for `O=C(CN1CCCC1)Nc1cccc(C(=O)Nc2cccc(C(F)(F)F)c2)c1`, the inhibition was found to be 1.71%.

Turning to `Fc1ccc(Nc2ccnc3cc(-c4cccc(CN5CCCCC5)c4)ccc23)c(Cl)c1`, the inhibition was determined as 4.23%.

For the compound `O=C(NCCCCN1CCC(c2ccc3c(c2OCCO)CCCC3)CC1)c1ccc(-c2ccc(C(F)(F)F)cc2)cc1`, the inhibition is -0.75%.

As for `O=C(NCCN1CCCC1)c1cccc(-c2ccc(-c3nc4cc(F)ccc4[nH]3)cc2)c1`, the inhibition is -0.09%.

As for `O=C(Nc1ccccc1O)c1ccc(S(=O)(=O)c2ccc(Cl)cc2)cc1`, the inhibition amounted to 5.52%.

In the case of `CCCCOc1c(CCNCCCCNCCc2cc(OC)c3ccccc3c2OCCCC)cc(OC)c2ccccc12`, the inhibition came out at 4.98%.

Take `CCCCNS(=O)(=O)c1ccc(NC(=O)c2cc([N+](=O)[O-])ccc2Cl)cc1`: the inhibition came to 2.21%.

In the case of `COc1cc(C(=O)NC2CCN(Cc3ccccc3)CC2)ccc1-c1cc2cc(Cl)c(Cl)cc2[nH]1`, the inhibition came out at 3.35%.

`CC1(C)NC(N)=NC(=N)N1OCCCNC(=O)c1ccc(C(=O)NCCCON2C(=N)N=C(N)NC2(C)C)cc1`: the inhibition came to 0.28%.

For the compound `OCCN1CCN(C2Cc3ccc(F)cc3Sc3ccc(Cl)cc32)CC1` (stereo not given), the inhibition was 0.59%.

On to `COc1cc(Nc2ccnc3cc(-c4ccncc4)ccc23)cc(OC)c1OC`, for which the inhibition was 11.4%.

Regarding `C=CCc1cc(Br)ccc1OCCCOc1c(C)nc(N)nc1N`, the inhibition was 73.6%.

For `CC(=O)Oc1c(Cl)c(C)nc(C)c1-c1ccc(Oc2ccc(Cl)cc2)cc1`, the inhibition was 9.11%.

For `COc1ccc(CNC(=O)c2cc3c(=O)n4ccccc4nc3n(CCc3ccccc3)c2=N)cc1`, the inhibition is 15.5%.

As to `CC(=O)Nc1ccc2[nH]cc(C3CCN(CC4CCC(NC(=O)/C=C/c5ccccc5Cl)CC4)CC3)c2n1` (stereo not given), the inhibition amounted to 6.86%.

With `O=C(Nc1ccc2oc(-c3ccc(Br)cc3)nc2c1)c1ccc([N+](=O)[O-])o1`, the inhibition amounted to 10.3%.

Regarding `CCc1cccc(OCCCON2C(=N)N=C(N)NC2(C)C)c1`, the inhibition came out at 7.55%.

On to `CC(CCON1C(N)=NC(N)=NC1(C)C)c1ccc(Cl)c(Cl)c1` (stereo not given), for which the inhibition is 26.6%.

On to `CCCc1cc(Cc2cnc(N)nc2N)cc(CCC)c1OCCCCC(=O)OCC`, for which the inhibition is 6.48%.

For the compound `CN1CCCN(Cc2ccc(-c3cccc(NC(=O)c4cccc(Cl)c4)c3)cc2)CC1`, the inhibition was 16.5%.

In the case of `CN(C)c1ccc(-c2ccc(C(=O)NC3CCN(Cc4ccc(F)cc4)CC3)s2)cc1`, the inhibition is 5.83%.

On to `CCOc1cc(C)ccc1C1CCN(CCCCNC(=O)c2ccc(-c3ccc(C(F)(F)F)cn3)cc2)CC1`, for which the inhibition was determined as 10.4%.

`Cc1cc(N2CCCN(C)CC2)nc(Nc2ccc(Cl)cc2)n1`: the inhibition amounted to 1.53%.

For the compound `Cc1ncc(CN2CCC(C(=O)Nc3ccc(-c4nc5ccccc5o4)cc3)CC2)s1`, the inhibition was -2.13%.

With `Cc1ccc(OC2CCN(CCCCC3(C)C(=O)Nc4ccccc43)CC2)cc1` (stereo not given), the inhibition came to 4.24%.

With `COC[C@H]1CCCN1Cc1ccc(-c2ccc(-c3nc4ccccc4[nH]3)s2)cc1`, the inhibition was determined as 2.15%.

Turning to `c1ccc(Oc2ccc(Nc3ccnc4cc(-c5ccc(CNCCN6CCOCC6)o5)ccc34)cc2)nc1`, the inhibition worked out at 2.93%.

For the compound `COc1cc(NCCCNC(=O)c2cc3c(Cl)cc(Cl)cc3[nH]2)nc2ccccc12`, the inhibition was determined as 2.04%.

Regarding `O=C(Nc1ccc2ccccc2n1)c1ccccc1-c1ccccc1`, the inhibition was -0.59%.

For the compound `Cc1cc(CNC(=O)[C@H](CC2CCCCC2)Nc2ccc(C#N)c3ccccc23)c(C(F)(F)F)o1`, the inhibition was found to be 1.15%.
